Source: PubChem BioAssay
Active and inactive are the calls of the source.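 The calls were made as follows, unless noted: active = GFP response above 150% of the DMSO level; inconclusive = fewer than 70 events counted for a yeast strain; inactive = the rest.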

Legend:
[1] = inhibitors of CD8+ T cell-vesicle binding, pilot screen, LFA-1/ICAM-1 modulator project, MLPCN validation set, flow cytometry (AID 2523;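 active = response below a set limit, under 55% cells CD8-positive and vesicle-bound, and CD8 cells' 90th-percentile brightness under 279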;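 as to vesicle binding response: mean PE anti-B7-1 fluorescence of CD8+ cells relative to row control; 100% = QL9-loaded vesicles with DMSO vehicle in the same plate row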); conditions: 2C mouse CD8+ T cells, at 7 µM, stronger effect = lower value; double positive events: measured here: CD8+/vesicle+ event percentage
[2] = target: Integrin beta-1 (Homo sapiens) + Integrin alpha-4 (Homo sapiens) (UniProt P13612+P05556); assay: inhibition of HUTS-21 binding to VLA-4, pilot screen, VLA-4 allosteric modulator project, U937 cells, HUTS-21 mAb, flow cytometry, validation set (AID 2674;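 active = inhibition above 50%, about 3 SD of the validation set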;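 also: antibody binding induced by the VLA-4 ligand LDV present at three times its Kd; 0% = LDV ligand with antibody and no compound and 100% = antibody without LDV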); conditions: HUTS-21 LIBS mAb binding, at 6.7 µM, stronger effect = higher value, binding induced by LDV ligand
Sequence of Integrin beta-1 (Homo sapiens) + Integrin alpha-4 (Homo sapiens) (P05556 whole entry, looked up): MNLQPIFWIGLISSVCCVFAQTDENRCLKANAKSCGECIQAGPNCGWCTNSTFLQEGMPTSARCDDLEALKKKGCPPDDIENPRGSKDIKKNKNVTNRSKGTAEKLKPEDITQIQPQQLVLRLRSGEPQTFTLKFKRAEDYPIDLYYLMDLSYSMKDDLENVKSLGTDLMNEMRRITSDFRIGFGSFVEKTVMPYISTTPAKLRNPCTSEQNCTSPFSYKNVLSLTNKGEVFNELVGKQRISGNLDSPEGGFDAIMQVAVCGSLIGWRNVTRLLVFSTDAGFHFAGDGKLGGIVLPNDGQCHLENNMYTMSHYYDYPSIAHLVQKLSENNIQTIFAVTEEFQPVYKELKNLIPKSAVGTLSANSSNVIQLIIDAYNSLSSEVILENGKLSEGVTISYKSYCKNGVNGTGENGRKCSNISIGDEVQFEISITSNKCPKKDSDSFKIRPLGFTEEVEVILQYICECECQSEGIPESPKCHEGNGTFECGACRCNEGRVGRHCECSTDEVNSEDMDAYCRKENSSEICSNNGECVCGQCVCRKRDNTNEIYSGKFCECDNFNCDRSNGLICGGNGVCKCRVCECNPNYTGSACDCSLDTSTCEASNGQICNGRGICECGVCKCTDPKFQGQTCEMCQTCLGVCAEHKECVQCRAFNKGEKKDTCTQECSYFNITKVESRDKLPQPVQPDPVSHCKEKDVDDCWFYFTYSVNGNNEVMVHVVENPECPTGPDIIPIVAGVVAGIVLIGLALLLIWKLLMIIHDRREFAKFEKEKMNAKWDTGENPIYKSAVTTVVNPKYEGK
Sequence of Integrin beta-1 (Homo sapiens) + Integrin alpha-4 (Homo sapiens) (P13612 whole entry, looked up): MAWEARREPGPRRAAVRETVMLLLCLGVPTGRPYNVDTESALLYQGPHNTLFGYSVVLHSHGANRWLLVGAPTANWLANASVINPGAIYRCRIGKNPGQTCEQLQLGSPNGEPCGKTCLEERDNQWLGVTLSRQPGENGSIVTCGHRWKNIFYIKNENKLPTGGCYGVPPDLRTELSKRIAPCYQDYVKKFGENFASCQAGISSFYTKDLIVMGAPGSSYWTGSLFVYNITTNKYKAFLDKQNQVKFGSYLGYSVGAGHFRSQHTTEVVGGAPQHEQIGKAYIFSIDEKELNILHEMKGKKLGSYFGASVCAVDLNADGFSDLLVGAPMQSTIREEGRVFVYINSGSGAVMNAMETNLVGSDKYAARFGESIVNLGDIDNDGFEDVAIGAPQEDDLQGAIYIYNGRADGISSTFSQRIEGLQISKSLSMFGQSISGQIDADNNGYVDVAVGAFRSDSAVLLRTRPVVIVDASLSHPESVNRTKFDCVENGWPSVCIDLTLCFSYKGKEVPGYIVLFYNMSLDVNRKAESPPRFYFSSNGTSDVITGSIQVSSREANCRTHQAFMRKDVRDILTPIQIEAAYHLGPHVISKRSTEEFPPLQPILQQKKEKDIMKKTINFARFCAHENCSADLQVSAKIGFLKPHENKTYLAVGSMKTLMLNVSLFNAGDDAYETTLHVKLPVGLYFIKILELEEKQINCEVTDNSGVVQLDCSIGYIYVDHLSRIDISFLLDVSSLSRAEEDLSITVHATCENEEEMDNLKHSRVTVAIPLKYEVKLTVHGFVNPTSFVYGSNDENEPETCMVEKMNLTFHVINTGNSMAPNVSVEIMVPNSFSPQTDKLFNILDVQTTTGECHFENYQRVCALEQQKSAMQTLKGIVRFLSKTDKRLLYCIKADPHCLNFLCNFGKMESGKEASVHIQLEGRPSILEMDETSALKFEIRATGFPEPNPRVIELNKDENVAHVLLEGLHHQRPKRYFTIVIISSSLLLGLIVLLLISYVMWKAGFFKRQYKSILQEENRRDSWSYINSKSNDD

[3] = superoxide lowering in aged yeast cells, pilot screen, validation compound set (AID 2706;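 active = superoxide response below 65% of plate, a cut near 3 SD across the whole screen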;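 also: yeast exposed to compound for one week at 30 degrees C before staining; 100% = mean of all compound wells on the same plate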); conditions: S. cerevisiae aging, superoxide DHE fluorescence; at 10 µM, stronger effect = lower value
[4] = target: Beta-adrenergic receptor kinase 1 (Homo sapiens) (UniProt P25098); assay: GRK2 binders displacing RNA aptamer, biochemical, validation, human GRK2, bead flow cytometry (AID 488806;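 active = aptamer binding inhibition above 30%, about 3 SD of noise from non-fluorescent compounds; inactive = inhibition at or below 30%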); conditions: bead-bound GRK2, FAM-aptamer displacement, at 10 µM, stronger effect = higher value
Sequence of Beta-adrenergic receptor kinase 1 (Homo sapiens) (P25098 whole entry, looked up): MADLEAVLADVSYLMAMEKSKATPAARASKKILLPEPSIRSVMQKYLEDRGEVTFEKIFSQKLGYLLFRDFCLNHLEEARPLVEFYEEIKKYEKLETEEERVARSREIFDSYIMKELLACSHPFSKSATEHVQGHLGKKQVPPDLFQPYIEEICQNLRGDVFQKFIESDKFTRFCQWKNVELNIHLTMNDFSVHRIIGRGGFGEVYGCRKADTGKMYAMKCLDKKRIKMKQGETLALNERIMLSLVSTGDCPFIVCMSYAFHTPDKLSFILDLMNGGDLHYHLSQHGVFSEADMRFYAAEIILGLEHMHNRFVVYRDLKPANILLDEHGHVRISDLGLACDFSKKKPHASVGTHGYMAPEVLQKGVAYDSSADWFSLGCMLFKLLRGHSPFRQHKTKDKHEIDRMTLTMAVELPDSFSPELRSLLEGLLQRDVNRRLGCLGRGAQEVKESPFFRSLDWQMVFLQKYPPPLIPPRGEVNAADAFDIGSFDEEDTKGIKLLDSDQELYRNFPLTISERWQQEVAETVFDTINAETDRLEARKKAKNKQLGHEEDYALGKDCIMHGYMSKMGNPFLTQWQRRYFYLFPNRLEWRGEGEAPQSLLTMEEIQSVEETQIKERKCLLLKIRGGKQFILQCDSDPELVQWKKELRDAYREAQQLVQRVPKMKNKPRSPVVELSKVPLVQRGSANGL

[5] = target: Beta-2 adrenergic receptor (Homo sapiens) (UniProt P07550); assay: beta2AR agonists driving receptor internalization, pilot screen, cell-based, FAP fluorogen, flow cytometry, validation set (AID 504459;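 active = percent response above 42, roughly 3 SD of non-fluorescent test compounds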;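 also: agonist-driven loss of surface beta2AR via internalization measured by FAP dye flow cytometry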); conditions: Am2.2-beta2AR cells, FAP surface receptor flow cytometry; at 10 µM; stronger effect = higher value
Sequence of Beta-2 adrenergic receptor (Homo sapiens) (P07550 whole entry, looked up): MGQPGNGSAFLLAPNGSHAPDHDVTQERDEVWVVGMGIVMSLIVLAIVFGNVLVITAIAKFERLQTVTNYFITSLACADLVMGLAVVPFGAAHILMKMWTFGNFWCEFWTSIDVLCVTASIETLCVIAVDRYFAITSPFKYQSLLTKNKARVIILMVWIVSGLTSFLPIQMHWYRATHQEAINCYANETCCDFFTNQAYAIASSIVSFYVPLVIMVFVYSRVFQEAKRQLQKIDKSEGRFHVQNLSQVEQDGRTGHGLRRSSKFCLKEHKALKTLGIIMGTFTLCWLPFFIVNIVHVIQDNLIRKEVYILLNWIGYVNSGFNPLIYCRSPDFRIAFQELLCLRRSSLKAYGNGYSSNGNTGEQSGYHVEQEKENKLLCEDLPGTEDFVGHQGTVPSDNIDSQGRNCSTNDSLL

[6] = target: AP-2 complex subunit beta (Homo sapiens) (UniProt P63010); assay: inhibitors of arrestin peptide binding to AP2, pilot screen, biochemical, validation set, GST-AP2 beads, flow cytometry (AID 504541;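 active = inhibition above 54%, about 3 SD of non-fluorescent compounds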;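 also: AP2 carries R879A mutation and is captured from E. coli lysate; bead-bound FITC arrestin peptide fluorescence measuring arrestin peptide binding to AP2; 0% = DMSO wells and 100% = excess unlabeled arrestin peptide control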); conditions: FITC arrestin peptide, at 10 µM, stronger effect = higher value, AP2 beta2 appendage fragment, R879A mutant
Sequence of AP-2 complex subunit beta (Homo sapiens) (P63010 whole entry, looked up, the tested form may be a part, one chain of several): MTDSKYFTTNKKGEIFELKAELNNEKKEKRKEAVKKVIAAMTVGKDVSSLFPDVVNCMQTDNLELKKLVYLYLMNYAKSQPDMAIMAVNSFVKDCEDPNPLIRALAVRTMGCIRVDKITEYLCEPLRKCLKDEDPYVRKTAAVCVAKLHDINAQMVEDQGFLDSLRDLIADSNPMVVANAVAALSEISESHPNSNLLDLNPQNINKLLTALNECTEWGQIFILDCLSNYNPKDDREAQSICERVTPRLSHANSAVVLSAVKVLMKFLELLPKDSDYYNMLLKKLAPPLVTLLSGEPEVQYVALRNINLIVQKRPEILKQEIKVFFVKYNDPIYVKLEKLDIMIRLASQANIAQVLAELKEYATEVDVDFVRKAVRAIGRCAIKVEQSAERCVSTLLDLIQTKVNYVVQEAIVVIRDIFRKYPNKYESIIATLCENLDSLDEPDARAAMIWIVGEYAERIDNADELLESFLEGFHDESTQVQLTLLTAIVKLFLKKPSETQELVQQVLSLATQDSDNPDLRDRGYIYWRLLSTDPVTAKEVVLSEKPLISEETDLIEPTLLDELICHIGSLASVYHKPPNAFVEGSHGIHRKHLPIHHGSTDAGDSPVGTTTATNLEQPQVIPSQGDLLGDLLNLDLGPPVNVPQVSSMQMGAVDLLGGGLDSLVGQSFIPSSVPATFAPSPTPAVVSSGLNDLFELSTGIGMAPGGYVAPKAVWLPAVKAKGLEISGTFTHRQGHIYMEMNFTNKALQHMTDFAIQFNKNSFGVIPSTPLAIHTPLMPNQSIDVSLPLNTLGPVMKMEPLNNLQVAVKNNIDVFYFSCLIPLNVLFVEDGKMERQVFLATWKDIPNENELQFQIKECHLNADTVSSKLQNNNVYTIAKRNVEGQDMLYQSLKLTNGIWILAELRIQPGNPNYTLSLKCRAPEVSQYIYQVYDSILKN

[7] = yeast V-ATPase proton transport modulators, S. cerevisiae, pHLuorin, HTS validation (AID 504600; in the data active = response above about 15%;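 also: plate controls were DMSO for no effect and reference compound for full effect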); conditions: S. cerevisiae pHLuorin cytosolic pH, at 10 µM, stronger effect = higher value
[8] = tested on: anti-desmoglein-3 scFv antibody binding to human DSG3; assay: inhibitors of anti-DSG3 scFv binding to DSG3, pilot screen, biochemical, validation compound set, bead-based, flow cytometry (AID 588368;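 active = binding below the plate cutoff, the plate median minus 3 SD, with a reading above zero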;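 also: signal is the median channel fluorescence of bead-bound GFP antibody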); conditions: Protein G beads, DSG3-Fc, scFv-GFP binding, at 10 µM, stronger effect = lower value
[9] = inhibitors of fungal efflux pumps CDR1, CDR2, MDR1, pilot screen, validation compound set, multiplex, phenotypic (AID 588506;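 active = efflux inhibition above 0.42, the validation set average plus 4 SD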;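 also: Nile Red retained in cells so higher fluorescence means more efflux inhibition; 0 = negative control wells and 1 = enniatin B 25 µM full block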); conditions: S. cerevisiae pump-expressing triplex, Nile Red efflux flow cytometry; at 10 µM; stronger effect = higher value; the pumps come from Candida albicans
[10] = target: ATP-binding cassette sub-family B member 6 (Homo sapiens) (UniProt Q9NP58); assay: ABCB6 transporter inhibitors, pilot screen, K562-ABCB6 cells, flow cytometry, validation set (AID 588550;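 active = inhibition above the screen-wide mean plus 3 SD, about 51%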;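 also: 0% = DMSO wells and 100% = benzethonium chloride 70 µM positive control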); conditions: K562-ABCB6 porphyrin accumulation, 1 h, at 10 µM, stronger effect = higher value
Sequence of ATP-binding cassette sub-family B member 6 (Homo sapiens) (Q9NP58 whole entry, looked up): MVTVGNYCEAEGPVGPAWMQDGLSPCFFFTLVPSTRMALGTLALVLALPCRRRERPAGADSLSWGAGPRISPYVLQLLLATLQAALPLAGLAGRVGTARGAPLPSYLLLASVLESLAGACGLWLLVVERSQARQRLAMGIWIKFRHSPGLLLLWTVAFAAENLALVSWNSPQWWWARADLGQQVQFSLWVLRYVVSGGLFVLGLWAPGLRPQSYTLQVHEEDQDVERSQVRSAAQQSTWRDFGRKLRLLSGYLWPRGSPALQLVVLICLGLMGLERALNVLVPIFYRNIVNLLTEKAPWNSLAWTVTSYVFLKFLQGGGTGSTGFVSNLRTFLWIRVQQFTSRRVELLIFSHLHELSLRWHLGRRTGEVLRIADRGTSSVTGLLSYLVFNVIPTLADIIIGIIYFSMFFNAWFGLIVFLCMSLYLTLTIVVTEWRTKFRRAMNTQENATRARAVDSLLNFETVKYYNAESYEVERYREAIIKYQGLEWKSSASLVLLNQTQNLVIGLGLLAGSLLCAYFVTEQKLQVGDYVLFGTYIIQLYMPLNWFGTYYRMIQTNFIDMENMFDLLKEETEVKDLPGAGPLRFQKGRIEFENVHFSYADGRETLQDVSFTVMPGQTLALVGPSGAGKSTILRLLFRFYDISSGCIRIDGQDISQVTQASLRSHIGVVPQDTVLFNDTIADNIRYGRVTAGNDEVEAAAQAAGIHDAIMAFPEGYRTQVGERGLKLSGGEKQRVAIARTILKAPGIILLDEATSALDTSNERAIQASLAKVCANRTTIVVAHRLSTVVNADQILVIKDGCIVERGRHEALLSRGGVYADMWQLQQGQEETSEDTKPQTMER

[11] = promoters of myeloid differentiation in arrested cells, primary screen, cell-based, GFP/MAC1 double positive, flow cytometry, validation set (AID 588685;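 active = differentiation response of at least 50%, scaled between solvent and reference control, from cells with both markers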;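 also: compound exposure lasts four days before antibody staining and flow analysis; 0% = DMSO wells and 100% = 5 µM fulvestrant positive control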); conditions: ER-HoxA9 marrow cells, stronger effect = higher value, normalized: vehicle 0, fulvestrant 100
[12] = RPL19A-GFP modulators, yeast TOR pathway, confirmation, cell-based, S. cerevisiae, flow cytometry, cherry picks, mother/daughter gates (AID 2270;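 active = GFP response below 50% of the DMSO control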); conditions: S. cerevisiae RPL19A-GFP strain, 3 h, at 10 µM, stronger effect = lower value, 100 = same GFP as DMSO wells
[13] = LAP4-GFP expression modulators in yeast, confirmation, cell-based, cherry picks, flow cytometry, mother/daughter gates (AID 2271;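 active = GFP response above 150% of the DMSO control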;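 also: ratio of sample to DMSO plate mean so 100% equals DMSO level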); conditions: S. cerevisiae LAP4-GFP strain, 3 h, at 10 µM, stronger effect = higher value, 100 means same as DMSO control
[14] = modulators of MEP2-GFP levels in yeast, confirmation, S. cerevisiae, flow cytometry GFP, cherry picks (AID 2272;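 active = GFP response above 150% of the DMSO control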;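 also: ratio of well signal to plate DMSO mean so 100% equals DMSO level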); conditions: S. cerevisiae MEP2-GFP strain, 3 h, at 10 µM, stronger effect = higher value
[15] = AGP1-GFP expression modulators, hit retest, confirmation, cell-based, flow cytometry, S. cerevisiae, cherry picks (AID 2273);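 also: median GFP channel fluorescence over the whole cell population gate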; conditions: S. cerevisiae AGP1-GFP strain, 3 h, at 10 µM
[16] = modulators of CIT2-GFP expression in yeast, confirmation, S. cerevisiae, GFP fusion, cherry picks, mother/daughter gates (AID 2274); conditions: S. cerevisiae CIT2-GFP strain, flow cytometry, 3 h, at 10 µM, stronger effect = higher value
[17] = measured here: daughter cell gate
[18] = measured here: mother cell gate

Nc1ccc(N=Nc2ccccc2)c(N)n1
61.7%: double positive events [1]
inactive: vesicle binding response [1] 133% | inhibition [2] 28.7% | superoxide response (% of plate) [3] 114% | aptamer binding inhibition [4] 3% | response [5] -11.9% | inhibition [6] 4.28% | response [7] 6.54% | binding (% of control) [8] 103% | efflux inhibition (fraction of control) [9] -0.26 | inhibition [10] 4% | differentiation response [11] -5.97%

CCN(CC)CCCN(C(=O)c1cccs1)c1nc(-c2ccc(OC)cc2)cs1
inactive: GFP response vs DMSO [12] 104% | GFP response relative to DMSO [13] 98.7% | GFP response vs DMSO [14] 109% | GFP response, % of DMSO [15] 98% | GFP response, % of DMSO [16] 107%
101%: GFP response, % of DMSO [16, 17] | GFP response, % of DMSO [16, 18]

CCCCNC(=O)c1cc2c(=O)n3cccc(C)c3nc2n(Cc2ccncc2)c1=N
96.4%: GFP response, % of DMSO [16, 17]
95.6%: GFP response, % of DMSO [16, 18]
inactive: GFP response vs DMSO [12] 97.2% | GFP response relative to DMSO [13] 96.5% | GFP response vs DMSO [14] 102% | GFP response, % of DMSO [15] 102% | GFP response, % of DMSO [16] 104%

CN(C)CCCN(C(=O)c1cccs1)c1nc(-c2ccccc2)cs1
inactive: GFP response vs DMSO [12] 98% | GFP response relative to DMSO [13] 90.7% | GFP response vs DMSO [14] 102% | GFP response, % of DMSO [15] 100% | GFP response, % of DMSO [16] 101%

COc1ccccc1C(CC(=O)Nc1ccccc1C)c1ccc(OC(C)C)cc1 (stereo not drawn)
active: efflux inhibition (fraction of control) [9] 0.54
inactive: vesicle binding response [1] 263% | inhibition [2] 9.95% | superoxide response (% of plate) [3] 92.7% | aptamer binding inhibition [4] 4% | response [5] -15% | inhibition [6] -4.43% | response [7] -5.65% | binding (% of control) [8] 105% | inhibition [10] 0% | differentiation response [11] -1.05%
63.5%: double positive events [1]

Cc1ccc2c(c1)C1CN(C)CCC1N2C(=O)c1ccc(Cl)c(S(=O)(=O)N2CCOCC2)c1 (stereo not drawn)
inactive: GFP response vs DMSO [12] 102% | GFP response relative to DMSO [13] 107% | GFP response vs DMSO [14] 102% | GFP response, % of DMSO [15] 102% | GFP response, % of DMSO [16] 112%

COC1CCCCC1Nc1ccc(C)c(C)c1 (stereo not drawn)
inactive: vesicle binding response [1] 262% | inhibition [2] -1.79% | superoxide response (% of plate) [3] 100% | aptamer binding inhibition [4] 5% | response [5] 6.1% | inhibition [6] -5.05% | response [7] 0.08% | binding (% of control) [8] 94.7% | efflux inhibition (fraction of control) [9] 0.05 | inhibition [10] 5% | differentiation response [11] -12%
59.5%: double positive events [1]

CN1CCN(CCCN2c3ccccc3Sc3ccc(C(F)(F)F)cc32)CC1
active: inhibition [2] 57.6% | response [7] 24.5%
inactive: vesicle binding response [1] 215% | superoxide response (% of plate) [3] 80.3% | aptamer binding inhibition [4] -2% | response [5] 23.7% | inhibition [6] 1.45% | binding (% of control) [8] 109% | efflux inhibition (fraction of control) [9] 0 | inhibition [10] 8% | differentiation response [11] 7.82%
64.7%: double positive events [1]

COc1ccccc1/C=C/C(=O)c1ccc(Cl)cc1
inactive: GFP response vs DMSO [12] 102% | GFP response relative to DMSO [13] 92.6% | GFP response vs DMSO [14] 97.8% | GFP response, % of DMSO [15] 98.9% | GFP response, % of DMSO [16] 103%

CC(=O)N1CC23C=CC(CC2CC12CCCCCC2)O3 (stereo not drawn)
61.4%: double positive events [1]
inactive: vesicle binding response [1] 200% | inhibition [2] 3.99% | superoxide response (% of plate) [3] 102% | aptamer binding inhibition [4] 8% | response [5] -21.9% | inhibition [6] -0.87% | response [7] -29.7% | binding (% of control) [8] 104% | efflux inhibition (fraction of control) [9] -0.09 | inhibition [10] 0% | differentiation response [11] 0%

CNCCc1ccccn1
60%: double positive events [1]
inactive: vesicle binding response [1] 212% | inhibition [2] 15.1% | superoxide response (% of plate) [3] 122% | aptamer binding inhibition [4] -6% | response [5] -19.8% | inhibition [6] -12.3% | response [7] -10.1% | binding (% of control) [8] 100% | efflux inhibition (fraction of control) [9] 0 | inhibition [10] 1% | differentiation response [11] 2.89%

CC(=O)N1CC2(C)CN(C(C)=O)CC(C)(C1)C2
inactive: vesicle binding response [1] 169% | inhibition [2] 8.25% | superoxide response (% of plate) [3] 91.7% | aptamer binding inhibition [4] -2% | response [5] -23.9% | inhibition [6] -12.9% | response [7] 1.35% | binding (% of control) [8] 100% | efflux inhibition (fraction of control) [9] 0 | inhibition [10] -1% | differentiation response [11] -4.99%
60.3%: double positive events [1]

Cc1cccc(N=c2oc3cc(O)ccc3cc2C(N)=O)c1
inactive: GFP response vs DMSO [12] 96.5% | GFP response relative to DMSO [13] 100% | GFP response vs DMSO [14] 106% | GFP response, % of DMSO [15] 102% | GFP response, % of DMSO [16] 108%
90.5%: GFP response, % of DMSO [16, 17]

Cn1c(=O)c2c(nc(SCCN3CCCCC3)n2C)n(C)c1=O
inactive: vesicle binding response [1] 176% | inhibition [2] -0.27% | superoxide response (% of plate) [3] 85.5% | aptamer binding inhibition [4] -3% | response [5] -25.4% | inhibition [6] -6.3% | response [7] 1.6% | binding (% of control) [8] 110% | efflux inhibition (fraction of control) [9] -0.13 | inhibition [10] -2% | differentiation response [11] -11.9%
61.5%: double positive events [1]

O=C(OCCN1CCCC1)C1(c2ccccc2)CCCC1
65.8%: double positive events [1]
inactive: vesicle binding response [1] 226% | inhibition [2] -4.52% | superoxide response (% of plate) [3] 86.5% | aptamer binding inhibition [4] 1% | response [5] 1.23% | inhibition [6] -5.26% | response [7] 1.69% | binding (% of control) [8] 97% | efflux inhibition (fraction of control) [9] -0.06 | inhibition [10] -8% | differentiation response [11] -7.2%

N/C(=N\OC(=O)c1ccc(Cl)cc1Cl)c1ccccc1
inactive: GFP response vs DMSO [12] 98.4% | GFP response vs DMSO [14] 106% | GFP response, % of DMSO [15] 80.1%
active: GFP response relative to DMSO [13] 155% | GFP response, % of DMSO [16] 151%

Fc1ccc(C2Nc3cccc4cccc(c34)N2)cc1
inactive: GFP response vs DMSO [12] 98.2% | GFP response relative to DMSO [13] 106% | GFP response vs DMSO [14] 97.8% | GFP response, % of DMSO [15] 95.4% | GFP response, % of DMSO [16] 97.8%
